TDP1 cell CPT – qHTS for Inhibitors of human tyrosyl-DNA phosphodiesterase 1 (TDP1): qHTS in cells in presence of CPT | chicken DT40 Tdp1-/-;hTDP1 cells + 20 nM CPT, ATP luminescence, 48 h | AID 686979, 2013 | Potency, µM (highest dose often 46.2 µM), without a hit: at the top dose activity change, negative = growth inhibition, usual class: inhibitors | 420,000 compounds, 12% hits; note: potency is the fitted concentration of half-maximal effect; nearly all actives have a fitted effect of over 55% in size
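Chicken DT40 Tdp1-/- cells complemented with human TDP1, 400 cells/well, exposed to compounds plus 20 nM camptothecin for at least 48 h at 37 C; viability read as ATP content by CellTiter-Glo luminescence.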
HT1080NT lethal – qHTS for induction of synthetic lethality in tumor cells producing 2HG: qHTS for the HT-1080-NT fibrosarcoma cell line; HT-1080-NT fibrosarcoma viability, CellTiter-Glo ATP luminescence, 48 h; Potency, µM (series often up to 46.1 µM), inactives show at the top dose activity, negative = less viability, actives largely listed as cytotoxic; 360,000 compounds, 1.6% hits; AID 686970, 2013;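 note: NT is the 2HG producing partner of a matched IDH1 knockdown line; potency is the fitted concentration of half-maximal effect; 0% = DMSO-treated cells and -100% = media-only wells without cells; nearly all actives have a fitted effect of over 55% in size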
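750 cells/well, RPMI + 5% FBS; 2 h settle, compound pin-transfer, 48 h at 37 degrees C. CellTiter-Glo 10 min RT, luminescence. Normalized to DMSO and media-only wells.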
HT1080 IDH1KD tx – qHTS for induction of synthetic lethality in tumor cells producing 2HG: qHTS for the HT-1080-IDH1KD cell line; Potency, µM (highest dose often 46.1 µM), inactives show at the top dose activity, negative = toxicity, most hits filed as cytotoxic; 360,000 compounds, 2% hits; HT-1080 IDH1 knockdown viability, ATP luminescence, 48 h; AID 686971, 2013;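 note: potency is the fitted concentration of half-maximal effect; 0% = DMSO wells and -100% = cell-free medium wells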
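After a 2 h attachment period, IDH1KD HT-1080 cells took pin-transferred compound for 48 h at 37 °C; ATP-based luminescence after 10 min room-temperature reagent incubation reported viability.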
TDP1 cell noCPT – qHTS for Inhibitors of human tyrosyl-DNA phosphodiesterase 1 (TDP1): qHTS in cells in absence of CPT | 420,000 compounds, 15% hits | Potency, µM (highest dose often 46.2 µM), for the others: at the top dose activity change, negative = growth inhibition, most hits filed as inhibitors | DT40 Tdp1-/- hTDP1 cells, no CPT, ATP luminescence, 48 h; note: potency is the fitted concentration of half-maximal effect; nearly all actives have a fitted effect of over 55% in size
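Stably hTDP1-transfected Tdp1-null chicken DT40 cells were treated with library compounds minus camptothecin and grown for at least 48 hr at 37 °C, after which cellular ATP was quantified by luminescence.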
IL-1B inflam inh – qHTS for Inhibitors of Inflammasome Signaling: IL-1-beta AlphaLISA Primary Screen; AID 743279, 2014; THP-1 LPS/ATP IL-1B secretion, AlphaLISA, 16 h; stronger effect = lower value; 360,000 compounds, 4.7% hits; activity change, % at 57.5 µM; in the data active = activity change below about -50%; inconclusive = mostly about -30% to -49%
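Secreted IL-1B measured by AlphaLISA bead assay after 16 h compound exposure of THP-1 cells; compounds (final up to 57.5 uM) added 1 h before LPS (250 ng/mL) and ATP (1.25 mM) stimulation; lower signal means less secretion.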
ALOX12 inh – Primary qHTS assay for inhibitors of human arachidonate 12S-lipoxygenase (ALOX12): Round 2; Polyunsaturated fatty acid lipoxygenase ALOX12 (Homo sapiens), P18054; purified 12hLO, xylenol orange hydroperoxide absorbance; Potency, µM (top dose mostly 108 µM), inactives show top-dose activity change, negative = inhibition, most hits filed as inhibitors; 580,000 compounds, 1.1% hits; AID 1671190, 2021; note: potency is the fitted concentration of half-maximal effect
Target sequence (P18054 whole entry, looked up): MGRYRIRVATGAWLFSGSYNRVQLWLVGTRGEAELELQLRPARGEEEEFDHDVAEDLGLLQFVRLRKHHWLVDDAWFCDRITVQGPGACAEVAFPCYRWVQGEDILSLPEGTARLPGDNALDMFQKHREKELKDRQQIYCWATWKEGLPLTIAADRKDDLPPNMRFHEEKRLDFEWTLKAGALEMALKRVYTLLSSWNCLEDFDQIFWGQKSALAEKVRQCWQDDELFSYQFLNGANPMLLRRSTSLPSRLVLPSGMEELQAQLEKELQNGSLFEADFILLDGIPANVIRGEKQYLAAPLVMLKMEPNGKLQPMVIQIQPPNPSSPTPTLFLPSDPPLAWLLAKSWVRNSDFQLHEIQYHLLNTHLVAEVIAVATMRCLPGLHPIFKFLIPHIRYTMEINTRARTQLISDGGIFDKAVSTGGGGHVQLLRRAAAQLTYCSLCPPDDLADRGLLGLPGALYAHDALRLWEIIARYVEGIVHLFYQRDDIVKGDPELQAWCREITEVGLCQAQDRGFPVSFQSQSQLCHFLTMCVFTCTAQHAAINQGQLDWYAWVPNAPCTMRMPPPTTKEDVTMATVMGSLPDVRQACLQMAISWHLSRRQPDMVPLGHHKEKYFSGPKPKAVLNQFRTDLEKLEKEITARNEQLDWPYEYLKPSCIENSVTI
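Purified human 12hLO at 150 nM in 25 mM Hepes, 0.01% Triton X-100, pH 7.0, preincubated 15 min at room temperature with compound. Reaction started with 40 uM arachidonic acid, 30 min at room temperature. Hydroperoxide measured by Fe-xylenol orange, 573/405 nm absorbance ratio.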
* = called active by the depositor; ? = inconclusive; · = not tested or not shown. Many of the other results were omitted from the sample, so hits are more common in it than they were. Unless noted, calls come from the whole dose curve; as a rule, active = well fitted curve in the direction sought with a large enough effect; inconclusive = small, poorly fitted or top-dose-only effect, or another doubt; inactive = no such curve, though single readings can be large; an effect the other way counts as inactive or inconclusive. Unless noted, % is set by controls: 0 for no effect and ±100 for the full control effect.

SMILES	TDP1 cell CPT	HT1080NT lethal	HT1080 IDH1KD tx	TDP1 cell noCPT	IL-1B inflam inh	ALOX12 inh
O=C(O)c1cc(-c2ccc(/C=C3\NC(=O)N(c4ccc(Cl)cc4)C3=O)o2)ccc1Cl	-7%	5%	0%	-11%	-11	?
COCCn1c(C)cc(C(=O)COC(=O)c2ccc(S(=O)(=O)N(C)C)cc2)c1C	-7%	1%	-4%	-3%	14	?
COc1ccccc1NC(=O)C(C)OC(=O)/C=C/c1ccc2ccccc2n1 (stereo not drawn)	29µM*	1%	-3%	?	7	-14%
O=C(/C=C/c1ccccc1)C1=C(O)C(=O)N(CCO)C1c1ccc2c(c1)OCO2 (stereo not drawn)	12%	20%	3%	18%	-13	7.9µM*
Cc1noc([C@@H]2CN(Cc3cccc(F)c3F)C[C@H]2CO)n1	·	·	·	·	·	10%
COc1cccc(-c2cnc3c(NC(C)=O)cc(-c4cccc(NS(C)(=O)=O)c4)cn23)c1	26µM*	?	?	23µM*	43	4%
O=C(CCNC(=O)C1CCN(S(=O)(=O)c2ccccc2)CC1)NCc1ccc(Cl)cc1Cl	21µM*	-21%	-8%	?	-22	-1%
COc1ccc(N=C2SC(CC(=O)Nc3cccc(Cl)c3)C(=O)N2Cc2ccco2)cc1 (stereo not drawn)	?	?	16µM*	?	?	-5%
CCN(Cc1ccc(Br)s1)C(=O)Cn1nnc(-c2ccccc2)n1	·	·	·	·	·	-1%
CCOC(=O)[C@]12CCCC=C1N(Cc1ccccc1)C(=O)[C@H](CC(=O)NCC13CC4CC(CC(C4)C1)C3)C2	?	?	?	?	-25	-24%
Cc1ccc(Cl)cc1N1CCN(CCCNC(=O)C2COc3ccccc3C2)CC1 (stereo not drawn)	3.3µM*	·	·	3.7µM*	·	2%
Cc1ccnc2c(O)cccc12	1.3µM*	·	·	0.89µM*	·	·
CC(C)C(NC(=O)C1CCCCC1C)C(=O)O (stereo not drawn)	·	·	·	·	·	2%
CC(C)=CC(O)C/C(C)=C/COc1ccc2ccc(=O)oc2c1 (stereo not drawn)	7.3µM*	23µM*	?	9.2µM*	?	26%
COc1ccc(OC)c(NC(=O)CC2SC(=Nc3ccccc3)N(CCc3ccccn3)C2=O)c1 (stereo not drawn)	23µM*	-17%	-19%	?	?	20%
CCNC(=O)c1ccc(CN2C(=O)NC3(CCS(=O)(=O)CC3)C2=O)cc1	·	·	·	·	·	11%
CCOc1ccc(-c2nc(SCC(=O)c3ccccc3)n[nH]2)cc1	-20%	·	·	-27%	·	?
Cc1cc(C)c2cccnc2c1O	1.3µM*	·	·	1.1µM*	·	·
CCc1nc2c(OCc3ccccc3C(=O)OC)cccn2c1N(C)C(=O)c1ccncc1	?	13%	5%	-23%	23	-11%
COc1cc(C2OCC3C(c4ccc(OC5OC(CO)C(O)C(O)C5O)c(OC)c4)OCC23)ccc1O (stereo not drawn)	1%	-4%	-4%	-2%	-3	5µM*
CCC(=O)N(CC)c1nc(-c2cc(OC)ccc2OC)cs1	?	-2%	15%	?	-23	7%
N#Cc1ccc(-c2ccccc2)nc1SCC(=O)c1cc2ccccc2oc1=O	23µM*	?	?	?	10	0%
Cn1c(CCNC(=O)CCc2ccc3c(c2)CN(C(=O)C2CC2)CCO3)nc2ccccc21	·	·	·	·	·	-5%
COCCCNC(=O)C1c2ccccc2CC(=O)N1Cc1ccccc1 (stereo not drawn)	·	·	·	·	·	-3%
CCCn1c(C)ccc(-c2noc(CCC(=O)Nc3ccc(OCC)cc3)n2)c1=O	·	·	·	·	·	-19%
CCn1cc(CN2CCN(C(=O)c3ccsc3)CC2)ccc1=O	·	·	·	·	·	-4%
CC(C)Cn1c(-c2ccccc2F)n[nH]c1=S	12%	10%	6%	-7%	17	25µM*
Cn1nc(C(=O)N2CCOCC2)cc1C(=O)Nc1cccc(F)c1	·	·	·	·	·	2%
Nc1[nH]c(C(=O)c2ccccc2)c(-c2ccccc2C(F)(F)F)c1C(=O)c1cccs1	23µM*	0%	-11%	23µM*	5	1%
